This passage reports composite z-score and z-score results from PubChem BioAssay.

The source made the active and inactive calls. Unless noted, the rule behind the calls is not given here.

Assay [1] relates to Wnt5a (protein binding on small-molecule microarray). The assay is described as follows: small molecules binding Wnt5a protein – biophysical, small-molecule microarray, 635/667 nm fluorescence, primary screen (AID 1142).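 Note: fluorescence read at 667 nm with signal to noise per printed feature.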 The note with it: 635 nm fluorescence, higher = more signal.
Assay [2] in a line: ATP-based viability of Huh7 replicon cells – cell-based, CellTiter-Glo luminescence, basal, 48 h, cytotoxicity control for HCV replication inhibitor project, primary screen (AID 1143).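 Note: Huh7 hepatoma cells carrying a hepatitis C replication reporter with no stimulus; test concentration not given here.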 The note with it: higher = more signal, called active from +8 up or from −8 down. (A replicon is a self-replicating genome or part of one, used to study replication in cells.)
The nature of assay [3]: Pseudomonas biofilm growth suppression – PAO1 strain, BacTiter-Glo luminescence, LB-PBS, primary screen (AID 1144). To be noted: P. aeruginosa PAO1 biofilm, 12 h, higher = more signal.
Assay [4] can be described thus: basal CRE-LacZ reporter activity in PC12 – cell-based, unstimulated, primary screen (AID 1145). To be noted: no forskolin, luminescence, 4.5 h, higher = more signal, called active from +8 up or from −8 down.
Assay [5] is described as follows: forskolin-driven CRE-LacZ activity in PC12 – cell-based, CRE-LacZ reporter, forskolin-stimulated, primary screen (AID 1146).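 Note: PC12 cells with 6xCRE LacZ reporter stimulated by forskolin 10 µM; beta-galactosidase reporter signal reflecting CREB driven transcription.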 To be noted: luminescence, 4.5 h, higher = more signal, called active from +8 up or from −8 down.
The target of assay [6] is Streptavidin (Streptomyces avidinii) (UniProt P22629). The assay is described as follows: compounds binding control protein streptavidin – biophysical, small-molecule microarray, 635/667 nm fluorescence, artefact control for SMM compound annotation, primary screen (AID 1147).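 Note: signal reflects streptavidin binding to arrayed compounds as a control protein.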 To be noted: higher = more signal.
A short description of assay [7]: probe aInhba binding on compound microarray – biochemical, small-molecule microarray, 635/667 nm fluorescence, primary screen (AID 1148).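 Note: score merges 667nm spot fluorescence with signal-to-noise for antibody binding to printed compounds.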 The note with it: higher = more signal.
In assay [8] the target is Torsin-1A (Homo sapiens) (UniProt O14656). Nature of the assay: TOR1A wild-type binding on microarray – cell lysate, small-molecule microarray, lysate, 635/667 nm, primary screen (AID 1149). The note with it: COS7 hTOR1A-WT lysate, 635 nm fluorescence, higher = more signal.
The target is the same in assay [9]. Nature of the assay: torsin A mutant lysate binding on microarrays – cell lysate, small-molecule microarray, COS7 lysate, 635/667 nm fluorescence, primary screen (AID 1150).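 Note: score pools 667 nm emission and signal to noise measuring lysate protein binding.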 To be noted: COS7 hTOR1A mutant lysate, 635 nm fluorescence, higher = more signal.
The test system of assay [10] is Sonic hedgehog protein (Shh). The assay is described as follows: Sonic hedgehog microarray binding compounds – biochemical, small-molecule microarray, 635/667 nm fluorescence, primary screen (AID 1151).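 Note: Shh protein binding to compounds spotted on small-molecule microarray slides; score combines spot fluorescence intensity with signal-to-noise across triplicate slides.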 To be noted: 635 nm fluorescence, higher = more signal.

Sequence of Streptavidin (Streptomyces avidinii) (P22629 whole entry, looked up): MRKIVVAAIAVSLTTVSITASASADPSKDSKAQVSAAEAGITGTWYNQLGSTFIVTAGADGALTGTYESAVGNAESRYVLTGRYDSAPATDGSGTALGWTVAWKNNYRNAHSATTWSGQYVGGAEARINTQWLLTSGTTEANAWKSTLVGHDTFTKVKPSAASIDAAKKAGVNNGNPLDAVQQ
Sequence of Torsin-1A (Homo sapiens) (O14656 whole entry, looked up): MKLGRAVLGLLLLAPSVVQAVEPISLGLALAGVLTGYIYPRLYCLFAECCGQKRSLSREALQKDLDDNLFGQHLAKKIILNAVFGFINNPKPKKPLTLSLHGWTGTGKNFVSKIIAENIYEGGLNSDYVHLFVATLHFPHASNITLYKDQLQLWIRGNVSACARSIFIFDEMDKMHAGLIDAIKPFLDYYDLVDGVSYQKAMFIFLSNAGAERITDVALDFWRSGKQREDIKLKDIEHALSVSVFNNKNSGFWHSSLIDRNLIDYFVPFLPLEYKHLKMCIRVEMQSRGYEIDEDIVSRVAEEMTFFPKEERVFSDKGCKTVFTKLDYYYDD

Take `[N-]=[N+]=Nc1ccccc1C[C@@]1(C(=O)NCCN2CCOCC2)N=C(c2ccc(OCCCO)cc2)O[C@@H]1c1ccccc1N=[N+]=[N-]`: the composite z-score is 0.734 in assay [1]; 0.425 in assay [6]; 0.518 in assay [7]; 0.801 in assay [8]; -0.283 in assay [9]; 0.201 in [10]. For the same compound, the z-score in assay [2] was -4.82 (inactive); in assay [3], 1.52 (inactive); in assay [4], 0.512 (inactive); in assay [5], -1.83 (inactive).
For the compound `[N-]=[N+]=NCc1ccccc1[C@H]1OC(c2ccc(OCCCO)cc2)=N[C@@]1(Cc1ccccc1N=[N+]=[N-])C(=O)NCC(O)CO` (stereo not given in full), the composite z-score was 0.462 in [1]; 0.9 in assay [6]; 0.346 in assay [7]; 0.256 in assay [8]; 0.301 in assay [9]; -0.562 in assay [10]. For the same compound, the z-score is -3.57 (inactive) in assay [2], 0.401 (inactive) in assay [3], 0.745 (inactive) in assay [4] and -1.22 (inactive) in assay [5].
For `CS(=O)(=O)CCOC(=O)C1=CC(c2ccc(CO)cc2)=CC(C2CC2)N(Cc2sc3ccccc3c2Cl)C=C1C(=O)OCCS(C)(=O)=O` (stereo not given), the composite z-score is -0.0091 in assay [1]; 1.95 in assay [6]; 0.0843 in [7]; 1.24 in assay [8]; 1.31 in assay [9]; 1.23 in [10]. The z-score in assay [2] was -4.22 (inactive); in assay [3] it was -1.49 (inactive); in assay [4], 1.8 (inactive); in [5] it was -2.66 (inactive).
On to `CCCCCCc1nc(Cc2cc(OC)c(OC)c(OC)c2)cc2c1[Si](C(C)C)(C(C)C)OC2`, for which the composite z-score in [1] was 0.03; in [6] it was 0.0761; in assay [7], 0.0973; in [8], 0.108; in [9], -0.282; in [10], 0.724. Besides, the z-score was -5.33 (inactive) in assay [2], -0.012 (inactive) in assay [3], 0.498 (inactive) in assay [4] and -0.419 (inactive) in assay [5].
As to `C=CCOC(=O)[C@@]1(Cc2ccccc2)C[C@H]2CO[C@H](c3ccc(OC)cc3)N2C1=O`, the composite z-score in assay [1] was -0.0728; in assay [6] it was 0.911; in assay [7], -0.0719; in [8], 0.91; in [9], 0.456; in assay [10], 0.235. The z-score in [2] is -1.08 (inactive); in assay [3] it was 0.572 (inactive); in [4], 2.72 (inactive); in [5] it was 0.892 (inactive).
Turning to `COc1ccc(CCNC(=O)[C@@]2(Cc3ccccc3I)c3ccccc3C(=O)N(C3CCCCC3)[C@H]2c2ccc(CO)cc2)cc1`, the composite z-score in assay [1] was -0.372; in assay [6], 0.623; in assay [7], 0.0198; in assay [8] it was -0.57; in assay [9] it was -0.0979; in assay [10], -0.193. The z-score in assay [2] was -6.39 (inactive); in [3] it was -1.43 (inactive); in [4] it was -0.0243 (inactive); in assay [5] it was -1.06 (inactive).
For the compound `CN(C)C(=O)[C@@]1(Cc2ccccc2CN=[N+]=[N-])N=C(c2ccc(OCCCO)cc2)O[C@H]1c1ccccc1N=[N+]=[N-]`, the composite z-score is 0.0168 in assay [1]; 1.51 in [6]; 0.439 in [7]; 0.504 in assay [8]; 1.21 in [9]; 0.66 in assay [10]. For the same compound, the z-score in assay [2] is -4.96 (inactive); in assay [3], -0.638 (inactive); in [4] it was 1.74 (inactive); in assay [5], -1.69 (inactive).
Regarding `O=C(NCc1ccc(F)cc1)[C@H]1C[C@H]2C(=O)NCC(=O)N2[C@H]1c1ccc(O)cc1`, the composite z-score was 0.205 in assay [1]; -0.311 in [6]; 0.177 in assay [7]; 0.134 in assay [8]; 1.82 in [9]; 1.69 in assay [10]. The z-score in [2] is -0.764 (inactive); in assay [3], 0.3 (inactive); in [4], 0.0124 (inactive); in assay [5] it was -0.0067 (inactive).
`NC(=O)NCC#Cc1ccc2c(c1)[C@]1(C(=O)N2)[C@H](C(=O)N2CCN(c3ncccn3)CC2)[C@H]2C(=O)O[C@H](c3ccccc3)[C@H](c3ccccc3)N2[C@@H]1c1ccc(O)cc1`: the composite z-score is 0.364 in [1]; 0.328 in assay [6]; -0.352 in assay [7]; 0.0312 in assay [8]; 0.377 in [9]; 0.905 in [10]. Also, the z-score in [2] is -0.0243 (inactive); in [3] it was 0.407 (inactive); in [4] it was -0.467 (inactive); in assay [5], -0.43 (inactive).
`CCCCC(=C=CC[C@H](O)c1ccc(OCCO)cc1)CCO`: the composite z-score in assay [1] is -0.0188; in assay [6], -0.209; in assay [7], -0.0451; in assay [8] it was 0.678; in [9] it was 1.58; in [10], 0.011. The z-score is -1.08 (inactive) in assay [2], 0.489 (inactive) in [3], 2.57 (inactive) in assay [4] and 0.0098 (inactive) in assay [5].
With `CCOC(=O)C[C@H]1[C@H](OC(=O)c2ccccc2-c2ccccc2)[C@@H](NC(=O)c2ccc3ccccc3c2)c2cc(OCCCO)ccc2N1C(=O)c1ccccc1`, the composite z-score was determined as 0.331 in assay [1]; 0.157 in assay [6]; 0.102 in assay [7]; 0.0464 in assay [8]; 0.472 in assay [9]; 0.536 in [10]. The z-score is -0.399 (inactive) in [2], 1.6 (inactive) in assay [3], 2.94 (inactive) in [4] and -0.0955 (inactive) in [5].
Take `CC[C@@H]1C=C(C(=O)O)[C@H](c2ccc(C#N)cc2)N1S(=O)(=O)c1ccc(C)cc1`: the composite z-score in assay [1] is 0.413; in [6], 0.569; in assay [7], -0.157; in assay [8], 1.26; in [9], 1.65; in [10], 0.0698. Besides, the z-score in [2] is -0.857 (inactive); in [3] it was 0.24 (inactive); in [4], -0.975 (inactive); in assay [5], -0.397 (inactive).
In the case of `C[C@@H]1NC(=O)[C@@H](Cc2ccccc2)NC(=O)[C@@]23C(=O)N[C@@H](Cc4ccccc4)C2[C@H](C)[C@@]2(C)O[C@H]2C3/C=C/C/C=C\CNC1=O` (stereo not given in full), the composite z-score in [1] was -0.186; in [6], -0.963; in assay [7] it was -0.187; in assay [8], 0.406; in assay [9], 0.32; in [10] it was 1.45. Moreover, the z-score in assay [2] is 0.15 (inactive); in assay [3], 0.111 (inactive); in assay [4], 3.57 (inactive); in assay [5], 0.272 (inactive).
Consider `CCOC(=O)C[C@H]1[C@H](OC(=O)c2ccc(C(=O)c3ccccc3)cc2)[C@@H](NC(=O)CC(C)C)c2cc(OCCCO)ccc2N1C(=O)c1ccccc1`, for which the composite z-score in assay [1] was 0.154; in assay [6], 1.17; in assay [7] it was -0.0131; in assay [8], 0.125; in assay [9], 0.442; in [10], 1.32. Besides, the z-score is -0.133 (inactive) in assay [2], -0.367 (inactive) in assay [3], 3.01 (inactive) in assay [4] and -0.443 (inactive) in [5].
